Measured values published in PubChem BioAssay AID1159580 (chemical genetic matrix, 2015).
“And” between values parts separate entries of the source, which are not always exact repeats. Equal values may be shown once. In all, about 5,500 compounds went through this assay and about 2,000 (36%) were called active. Another 18% or so got no clear call; they are omitted. Rule as the data show it: active = normalized growth mostly below about 0.91 (no sharp cut-off); inconclusive = no clear call, values can overlap the other calls; inactive = mostly above about 0.92. The list shows a part of the results.

Test: chemical genetic growth profiling, strain panel (AID 1159580);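 also: tested at 20 µM; growth read once vehicle control cultures reached saturation at 30 °C; 1 = growth at the plate median or of vehicle wells; lower values mean less growth of the strain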
Conditions: S. cerevisiae deletion strains, growth OD

Measured: normalized growth

Cc1oncc1C(=O)Nc1ccc(C(F)(F)F)cc1
active: locus YBR009C, strain hhf1, active compounds read low 0.901 | locus YBR231C, strain swc5, active compounds read low 0.88 | locus YDR159W, strain sac3, active compounds read low 0.754 | locus YDR297W, strain sur2, active compounds read low 0.91 | locus YER155C, strain BEM2 (second series), active compounds read low 0.733 | locus YGL240W, strain doc1, active compounds read low 0.785 | locus YJL129C, strain trk1, active compounds read low 0.869 | locus YLR027C, strain aat2, active compounds read low 0.919 | locus YMR205C, strain PFK2, active compounds read low 0.794 | locus YNL071W, strain lat1, active compounds read low 0.858
inactive: locus YAL013W, strain DEP1, active compounds read low 1.03 and 0.94 | locus YAL021C, strain ccr4, active compounds read low 1.05 | locus YAL026C, strain drs2, active compounds read low 0.97 | locus YAL030W, strain snc1, active compounds read low 0.979 | locus YAL040C, strain CLN3, active compounds read low 0.918 | locus YBL061C, strain skt5, active compounds read low 1.01 | locus YBR021W, strain FUR4, active compounds read low 1.02 | locus YBR023C, strain chs3, active compounds read low 0.979 | locus YBR171W, strain sec66, active compounds read low 1.02 | locus YBR229C, strain ROT2, active compounds read low 1.01 | locus YBR279W, strain paf1, active compounds read low 1 | locus YCL011C, strain gbp2, active compounds read low 0.919 | locus YCL016C, strain dcc1, active compounds read low 0.981 | locus YCL029C, strain bik1, active compounds read low 0.996 | locus YCL061C, strain MRC1 (second series), active compounds read low 0.983 | locus YCL061C, strain MRC1, active compounds read low 0.95 | locus YCL069W, strain vba3, active compounds read low 0.982 | locus YCR088W, strain abp1, active compounds read low 0.978 | locus YDL005C, strain med2, active compounds read low 1.02 | locus YDL035C, strain GPR1, active compounds read low 1.04 | locus YDL040C, strain nat1, active compounds read low 0.99 | locus YDL074C, strain BRE1, active compounds read low 1.01 | locus YDL101C, strain DUN1, active compounds read low 1.02 | locus YDL134C, strain PPH21, active compounds read low 1.04 | locus YDL185W, strain tfp1, active compounds read low 0.993 | locus YDL192W, strain arf1, active compounds read low 0.989 | locus YDR001C, strain nth1, active compounds read low 0.986 | locus YDR069C, strain doa4, active compounds read low 0.977 | locus YDR101C, strain arx1, active compounds read low 0.991 | locus YDR137W, strain rgp1, active compounds read low 1.03 | locus YDR150W, strain NUM1, active compounds read low 1.01 | locus YDR162C, strain NBP2, active compounds read low 1.03 | locus YDR195W, strain ref2 1.07 | locus YDR318W, strain mcm21, active compounds read low 0.993 | locus YDR334W, strain swr1, active compounds read low 0.991 | locus YDR335W, strain msn5, active compounds read low 0.994 | locus YDR363W, strain ESC2, active compounds read low 0.966 | locus YDR388W, active compounds read low 1 | locus YDR392W, strain spt3, active compounds read low 0.761 | locus YDR502C, strain sam2, active compounds read low 0.996 | locus YEL003W, strain gim4, active compounds read low 0.971 | locus YEL037C, strain rad23, active compounds read low 1.01 | locus YEL061C, strain CIN8 (second series), active compounds read low 0.998 | locus YEL061C, strain CIN8, active compounds read low 1.01 | locus YER002W, strain NOP16, active compounds read low 1.01 | locus YER015W, strain faa2, active compounds read low 0.998 | locus YER016W, strain bim1, active compounds read low 1.02 | locus YER110C, active compounds read low 0.99 | locus YER111C, strain swi4, active compounds read low 1.02 | locus YER155C, strain BEM2, active compounds read low 1.03 | locus YER167W, strain BCK2, active compounds read low 1.02 | locus YFR010W, strain ubp6, active compounds read low 1.01 | locus YGL078C, strain dbp3, active compounds read low 0.991 | locus YGL086W, strain mad1, active compounds read low 0.989 | locus YGL167C, strain pmr1, active compounds read low 1.01 | locus YGL173C, strain kem1, active compounds read low 0.976 | locus YGL227W, strain vid30, active compounds read low 0.97 | locus YGL248W, strain PDE1, active compounds read low 1.02 | locus YGL253W, strain hxk2, active compounds read low 0.997 | locus YGR078C, strain PAC10, active compounds read low 1.02 | locus YGR135W, strain pre9, active compounds read low 1 | locus YGR252W, strain gcn5, active compounds read low 0.988 | locus YHR013C, strain ard1, active compounds read low 1.13 | locus YHR027C, strain rpn1, active compounds read low 0.992 | locus YHR030C, strain SLT2, active compounds read low 1.02 | locus YHR079C, strain IRE1 (second series), active compounds read low 0.98 | locus YHR094C, strain hxt1, active compounds read low 0.99 | locus YHR129C, strain ARP1, active compounds read low 1.01 | locus YHR142W, strain chs7, active compounds read low 0.928 | locus YHR200W, strain rpn10, active compounds read low 0.991 | locus YIL066C, strain RNR3, active compounds read low 1.04 | locus YIL073C, strain SPO22, active compounds read low 1 | locus YIL125W, strain kgd1, active compounds read low 0.99 | locus YIR030C, strain dcg1, active compounds read low 0.985 | locus YJL092W, strain hpr5, active compounds read low 0.983 | locus YJL095W, strain BCK1 (second series), active compounds read low 0.947 | locus YJL095W, strain BCK1, active compounds read low 0.999 | locus YJL115W, strain asf1, active compounds read low 1.01 | locus YJL134W, strain LCB3, active compounds read low 1.02 | locus YJL154C, strain vps35, active compounds read low 0.994 | locus YJL164C, strain tpk1, active compounds read low 0.952 | locus YJL166W, strain qcr8, active compounds read low 0.932 | locus YJL168C, strain set2, active compounds read low 0.993 | locus YJL187C, strain SWE1 (second series), active compounds read low 1.01 | locus YJR043C, strain POL32, active compounds read low 1.05 | locus YKL009W, strain mrt4, active compounds read low 0.997 | locus YKL068W, active compounds read low 0.998 | locus YKL085W, strain MDH1 (second series), active compounds read low 0.999 | locus YKL085W, strain MDH1, active compounds read low 0.999 | locus YKL160W, strain elf1, active compounds read low 0.96 | locus YKR001C, strain vps1, active compounds read low 0.997 | locus YKR026C, strain gcn3, active compounds read low 0.98 | locus YKR091W, strain srl3, active compounds read low 0.995 | locus YLL001W, strain dnm1, active compounds read low 0.954 | locus YLL026W, active compounds read low 0.966 | locus YLL041C, strain sdh2, active compounds read low 0.958 | locus YLR039C, strain RIC1, active compounds read low 0.984 | locus YLR058C, strain SHM2, active compounds read low 1.02 | locus YLR102C, strain apc9, active compounds read low 0.983 | locus YLR221C, strain rsa3, active compounds read low 0.962 | locus YLR258W, strain gsy2, active compounds read low 0.947 | locus YLR262C, strain YPT6 (second series), active compounds read low 1.03 | locus YLR262C, strain YPT6, active compounds read low 1.01 | locus YLR268W, strain sec22, active compounds read low 0.992 | locus YLR320W, strain mms22, active compounds read low 0.889 | locus YLR330W, strain CHS5, active compounds read low 1.02 | locus YLR342W, strain FKS1 (second series), active compounds read low 1.04 | locus YLR342W, strain FKS1, active compounds read low 0.952 | locus YLR357W, strain rsc2, active compounds read low 0.947 | locus YLR370C, strain arc18, active compounds read low 1.01 | locus YLR371W, strain rom2, active compounds read low 0.982 | locus YLR384C, strain iki3, active compounds read low 1 | locus YLR418C, strain cdc73, active compounds read low 0.981 | locus YML016C, strain PPZ1, active compounds read low 1.03 | locus YML032C, strain rad52, active compounds read low 0.989 | locus YML120C, strain ndi1, active compounds read low 0.979 | locus YML124C, strain tub3, active compounds read low 0.988 | locus YMR058W, strain fet3, active compounds read low 0.937 | locus YMR078C, strain ctf18, active compounds read low 1 | locus YMR125W, strain sto1, active compounds read low 0.984 | locus YMR129W, active compounds read low 0.978 | locus YMR223W, strain ubp8, active compounds read low 0.998 | locus YMR231W, strain pep5, active compounds read low 1.01 | locus YMR263W, strain SAP30, active compounds read low 1.02 | locus YMR307W, strain GAS1, active compounds read low 1.16 and 0.976 | locus YNL067W, strain RPL9B, active compounds read low 1 | locus YNL128W, strain TEP1, active compounds read low 1.02 and 0.958 | locus YNL175C, strain NOP13, active compounds read low 0.934 | locus YNL197C, strain WHI3, active compounds read low 0.946 | locus YNL209W, strain ssb2, active compounds read low 0.99 | locus YNL224C, strain SQS1, active compounds read low 0.94 | locus YNL233W, strain BNI4, active compounds read low 1 | locus YNL248C, strain rpa49, active compounds read low 0.99 | locus YNL250W, strain rad50, active compounds read low 0.98 | locus YNL271C, strain bni1, active compounds read low 0.993 | locus YNL298W, strain CLA4, active compounds read low 1.01 | locus YNL307C, strain MCK1, active compounds read low 0.991 | locus YNL322C, strain KRE1 (second series), active compounds read low 0.973 | locus YNR049C, strain mso1, active compounds read low 0.992 | locus YNR052C, strain pop2, active compounds read low 0.979 | locus YOL006C, strain TOP1, active compounds read low 0.986 | locus YOL012C, strain htz1 1.17 | locus YOL147C, strain pex11, active compounds read low 0.993 | locus YOR001W, strain rrp6, active compounds read low 0.997 | locus YOR061W, strain CKA2, active compounds read low 1.03 | locus YOR069W, strain VPS5, active compounds read low 1.02 | locus YOR070C, strain gyp1, active compounds read low 0.988 | locus YOR080W, strain dia2, active compounds read low 1.01 | locus YOR083W, strain WHI5 (second series), active compounds read low 0.891 | locus YOR083W, strain WHI5, active compounds read low 0.952 | locus YOR106W, strain vam3, active compounds read low 0.955 | locus YOR136W, strain idh2, active compounds read low 0.982 | locus YOR144C, strain elg1, active compounds read low 0.988 | locus YOR184W, strain ser1, active compounds read low 1 | locus YOR265W, strain rbl2, active compounds read low 0.979 | locus YOR270C, strain vph1, active compounds read low 0.964 | locus YOR290C, strain snf2, active compounds read low 0.957 | locus YOR316C, strain cot1, active compounds read low 1 | locus YPL051W, strain arl3, active compounds read low 0.987 | locus YPL055C, strain LGE1, active compounds read low 1.02 | locus YPL078C, strain atp4, active compounds read low 0.935 | locus YPL106C, strain sse1, active compounds read low 0.972 | locus YPL240C, strain hsp82, active compounds read low 0.992 | locus YPL241C, strain CIN2, active compounds read low 1.01 and 0.971 | locus YPR119W, strain clb2, active compounds read low 0.989 | locus YPR141C, strain kar3, active compounds read low 0.991 | locus YPR163C, strain tif3, active compounds read low 0.991 | locus YPR167C, strain met16, active compounds read low 0.995 | strain wtn01, active compounds read low 0.992
